# From PubChem BioAssay AID504652 (National Center for Advancing Translational Sciences (NCATS), 2011)
# “And” between values parts separate entries of the source, which are not always exact repeats. Equal entries are not always repeated. The whole screen tested about 360,000 compounds, of which about 11,000 (3.1%) were called active. Rule as the data show it: active = activity change below about -30%; inactive = the rest. The full list was thinned out, with actives kept by preference. More than one record can exist for a structure, and the calls need not agree.
# Biological target: D(1A) dopamine receptor (Homo sapiens) (UniProt P21728)
# Test: Antagonist of Human D 1 Dopamine Receptor: qHTS
# Conditions: HEK293 TREx D1 cells, calcium flux, dopamine EC80; at 10 µM; stronger effect = lower value
# Text: Dopamine receptors (DARs) are involved in the etiology and/or therapy of a number of neuropsychiatric and endocrine disorders. For instance, all receptor-based antiparkinsonian drugs work via stimulating the […] DAR subtype whereas all FDA-approved antipsychotic agents are antagonists of this receptor. […] There are three different types of allosteric modulators that we are seeking, two of which will stimulate or augment receptor signaling, allosteric agonists and potentiators, while the third, allosteric antagonists, will attenuate receptor signaling. The present primary screening assay measures compound antagonism after an EC80 addition of dopamine by tracking calcium flux in a […], inducible Hek293 Trex D1 cell line. NIH Chemical Genomics Center [NCGC] NIH Molecular Libraries Probe Centers Network [MLPCN] MLPCN Grant: NS064831-01 Assay Submitter (PI): David Sibley
# Freshly passaged cells are plated in 1536 well black, clear bottom plates at a density of 4000 cells/well in 3 ul of complete media containing 1x tetracycline inducer. After an overnight incubation at 30 C in 5% CO2, cells are loaded with 2 ul of the no wash Calcium Assay Kit (ABD Bioquest) and incubated at room temperature for 30 to 90 minutes. Agonist read: A 10 cycle (1 second/cycle) baseline measurement is taken and then the FDSS online 1536 pintool delivers 23 nl of compound library (as well as dopamine controls) to the plate. The plate is measured for kinetically at 1 cycle/sec for 180 seconds. Following the 180 second read, 1 ul of an EC80 (negative modulation assay) is delivered by an onboard pipette head. Measurements are taken kinetically for an additional 180 seconds.
# % is scaled to controls: 0 for no effect and ±100 for the full control effect.
# Chain of D(1A) dopamine receptor (Homo sapiens) (P21728 whole entry, looked up): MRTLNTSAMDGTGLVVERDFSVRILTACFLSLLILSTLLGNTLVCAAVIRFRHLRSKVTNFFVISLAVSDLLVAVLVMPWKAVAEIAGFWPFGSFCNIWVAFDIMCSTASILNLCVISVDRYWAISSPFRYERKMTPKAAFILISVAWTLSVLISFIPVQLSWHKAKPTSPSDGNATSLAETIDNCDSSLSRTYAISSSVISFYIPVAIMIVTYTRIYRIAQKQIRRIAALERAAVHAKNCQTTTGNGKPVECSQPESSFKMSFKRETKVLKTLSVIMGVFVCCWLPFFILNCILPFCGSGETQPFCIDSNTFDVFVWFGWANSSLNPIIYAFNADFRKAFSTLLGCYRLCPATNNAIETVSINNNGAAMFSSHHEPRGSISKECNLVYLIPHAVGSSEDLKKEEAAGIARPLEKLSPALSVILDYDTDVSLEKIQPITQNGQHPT
row,Structure (SMILES),"activity change, negative = inhibition"
1,Cc1cccc(-n2ncc(C(=O)N3CCN(c4ccc(Cl)cc4)CC3)c2C2CCN(C(=O)OC(C)(C)C)CC2)c1,1.41% (inactive)
2,COC(=O)c1cc(C(=O)NC(C)C2CC3CCC2C3)cc([N+](=O)[O-])c1 (centres undefined),-60.3% (active)
3,O=C1NC(c2ccccc2)Oc2ccccc21 (centres undefined),3.6% (inactive)
4,CCOc1c2ccc(C(=O)NCc3ccc4c(c3)OCO4)cc2nn1C,3.09% (inactive)
5,CSCCC(NC(=O)c1ccccc1)C(=O)N1CCCCCCC1 (centres undefined),-32.7% (active)
6,Cc1n[nH]c(C)c1S(=O)(=O)N1CCCC(C(=O)Nc2ccc(Br)cc2)C1 (centres undefined),2.22% (inactive) and -57.1% (active)
7,Cc1oc2ncn(CC(C)C)c(=O)c2c1C(=O)N1CCN(c2ccccc2F)CC1,-5.83% (inactive)
8,Cc1ccc(CSc2nc3[nH]ncc3c(=O)[nH]2)cc1,-7.82% (inactive)
9,Cc1ccc(-c2nn(CCC(=O)Nc3ccc(OC(F)(F)F)cc3)c(=O)c3ccccc23)cc1,-11% (inactive)
10,CCOC(=O)C1CCC(CN(Cc2ccc(OC)cc2)S(=O)(=O)c2ccc(F)c(C(=O)Nc3cc(C)ccc3C)c2)CC1 (centres undefined),15.6% (inactive)
11,COc1ccc(-c2noc(CCCC(=O)NC3CCCC3)n2)cc1OC,-31.9% (active)
12,CCOC(=O)c1ccc(N2C(=O)c3n[nH]c(C)c3C2c2ccc(O)c(OC)c2)cc1 (centres undefined),-4.29% (inactive)
13,O=S(=O)(c1cccc(Cn2nnc(-c3ccc(F)cc3)n2)c1)N1CCOCC1,-46.2% (active)
14,COc1ccc(NC(C(=O)Nc2cccc(C(C)=O)c2)c2ccccc2)cc1 (centres undefined),0.474% (inactive)
15,O=C(c1ccc(Cl)cc1)n1nc(-c2cccnc2)nc1NCc1ccc(F)cc1,-16.2% (inactive)
16,Cn1nc(-c2ccccc2)c(-c2ccccc2)c(C(=O)Nc2ccc(S(N)(=O)=O)cc2)c1=O,-1.5% (inactive)
17,O=C(CSc1ncn[nH]1)Nc1nsc(-c2ccccc2)n1,1.31% (inactive)
18,COc1ccc(S(=O)(=O)c2c(Nc3ccc(C)cc3)sc(C(=O)c3ccc(C)cc3)c2N)cc1,-13.4% (inactive)
19,CC(=O)c1cccc(Nc2ccc3cc(S(=O)(=O)N4CCC(C)CC4)ccc3n2)c1,13.5% (inactive)
20,O=C(CSc1ncc(CO)n1Cc1ccc(Cl)cc1)NCc1ccc(F)cc1,-8.7% (inactive)
21,CCC1CCCCN1S(=O)(=O)c1ccc(NC(=O)c2cc(=O)c3ccccc3o2)cc1 (centres undefined),-15.6% (inactive)

row,Structure (SMILES),"activity change, negative = inhibition"
1,COc1ccc(NC(=O)CSc2nnc(C3CC3)n2C)cc1S(=O)(=O)N1CCCCC1,5.62% (inactive)
2,COc1ccc(Cn2c(=O)c3oc4ccccc4c3n(CC(=O)Nc3ccc(F)cc3F)c2=O)cc1,-7.86% (inactive)
3,COc1ccc(CNc2ccc3c(c2)CCC3)cc1OC,9.59% (inactive)
4,COCCCNC(=S)N1CCN(c2nc(-c3cccc(OC)c3)cs2)CC1,-31% (active)
5,COCCNC(=O)c1ccc(S(=O)(=O)c2ccc(Cl)cc2)c(NC(C)=O)c1,-3.29% (inactive)
6,Cc1cccc(Cn2c(SCc3ccc(C(=O)N4CCC(C)CC4)cc3)nc3ccncc32)c1,-18.5% (inactive)
7,COc1ccc(NC(=O)C2CCN(S(=O)(=O)c3ccc4[nH]c(=O)oc4c3)CC2)c(OC)c1,1.07% (inactive)
8,COCCCNC(=O)/C(C#N)=C/c1c(N2CCCCCC2)nc2ccccn2c1=O,13.8% (inactive)
9,COc1ccc(-c2c(C)c3ccc(O)c(CN4CCCC4)c3oc2=O)cc1OC,3.24% (inactive)
10,COC(=O)c1scc(-c2ccccc2)c1S(=O)(=O)Nc1ccccc1,-7.67% (inactive)
11,Cn1cc(S(=O)(=O)N2CCCCCC2)cc1C(=O)N1CCN(c2ccc(F)cc2)CC1,5.3% (inactive)
12,COCCNC(=O)c1ccc2c(c1)N(Cc1cccc(Cl)c1)C(=O)c1ccccc1S2(=O)=O,5.66% (inactive)
13,CC(C)Sc1oc(-c2cccs2)nc1S(=O)(=O)c1ccc(Cl)cc1,14.3% (inactive)
14,Cc1ccc2nc(SCC(=O)NC3CCCC3)[nH]c2c1,1.64% (inactive)
15,O=C(CC(O)(C(F)(F)F)C(F)(F)F)Nc1ccc(Cl)c(Cl)c1,-45.8% (active)
16,CC1=NN(C(=O)CCCc2ccccc2)C(O)(C(F)(F)F)C1 (centres undefined),-32.5% (active)
17,CC1CCN(c2ccc([N+](=O)[O-])c(SCCO)c2)CC1,-30.7% (active)
18,Cc1ccc(Cn2ncc3c4sc(C)cc4n(C)c3c2=O)c(C)c1,7.1% (inactive)
19,CCOc1cc(NC(=S)NCc2ccco2)c(OCC)cc1NC(=O)c1ccco1,-1.48% (inactive)
20,CN(C)c1ccc(C=NCCc2ccc(S(N)(=O)=O)cc2)cc1,0.508% (inactive)
21,O=C(Nc1ccc(Cl)cc1)OCc1cc(-c2ccccc2)on1,-17% (inactive)

row,Structure (SMILES),"activity change, negative = inhibition"
1,COc1ccc(CNC(=O)Cc2coc3ccc(C(C)C)cc23)cc1,-5.84% (inactive)
2,Cc1ccc(OCCSc2nc(C)c(Cc3ccccc3)c(=O)[nH]2)cc1,-2.95% (inactive)
3,COc1cc(NC(=O)C2=CC(c3ccc(C)cc3)=NS(=O)(=O)N2C)cc(OC)c1OC,-12.9% (inactive)
4,COc1cccc(-n2cc(C(=O)NCc3cccc(Cl)c3)c3ccccc3c2=O)c1,-9.19% (inactive)
5,Cc1cc(-c2ccc(S(=O)(=O)N3CCN(c4cccc(C(F)(F)F)c4)CC3)s2)on1,-24.5% (inactive)
6,COc1ccccc1CNS(=O)(=O)c1cc(Br)cc2c1N(C(C)=O)C(C)C2 (centres undefined),7.16% (inactive)
7,Cc1cccc(-c2ncc(CN3CCC(CO)(CCCc4ccccc4)CC3)cn2)c1,16.2% (inactive)
8,O=C(NCc1ccco1)c1sc2cccc(F)c2c1Cl,-46.1% (active)
9,COC(=O)c1nc(NC(=O)c2ccc(C(C)(C)C)cc2)n[nH]1,-14.1% (inactive)
10,COc1ccc(OCC(=O)OCC(=O)Nc2ccc(S(=O)(=O)N3CCCCC3)cc2)cc1,-15.5% (inactive)
11,CC1=C(C(=O)OCc2ccc(C)cc2)C(c2c(Cl)cccc2Cl)CC(=O)N1 (centres undefined),4.89% (inactive)
12,COc1ccc(CCNC(=O)C(=O)NCc2ccccc2C)cc1OC,3.05% (inactive)
13,Cc1ccc2c(c1)c1c(c(=O)n(-c3ccccc3)c(=O)n1CC(=O)c1ccc(Cl)cc1)n2C,-16% (inactive)
14,Nc1cccc(-c2cc(-c3ccccc3)nc(-c3cccc(N)c3)n2)c1,-35% (active)
15,CC(=O)c1ccc(NC(=O)c2nc(-c3ccc(C)cc3)n3c2CCCCC3)cc1,-2.03% (inactive)
16,Cc1ccc(Cl)cc1N1CCN(C(=O)C2CCC(CNS(=O)(=O)c3cccs3)CC2)CC1 (centres undefined),4.96% (inactive)
17,CC1=C(C(=O)Nc2ccccc2Cl)C(c2cccs2)n2ncnc2N1 (centres undefined),4.21% (inactive)
18,CC(C)CCNC(=O)CCNS(=O)(=O)c1ccc(Cl)cc1,-17.7% (inactive)
19,Cc1cccc2c1cnn2C(=O)CCC(=O)NC1CCCCC1,11.5% (inactive)
20,Cc1ccc(S(=O)(=O)N2CCCC(C(=O)N3CCN(C)CC3)C2)cc1 (centres undefined),10.2% (inactive)
21,CCOC(=O)c1scc(-c2ccc(C)cc2)c1S(=O)(=O)Nc1cc(C)ccc1C,-6.21% (inactive)

row,Structure (SMILES),"activity change, negative = inhibition"
1,Cn1nc(-c2ccccc2)c(CO)c1Sc1ccccc1,-64.5% (active)
2,Cc1ccc2oc3c(c(=O)c2c1)C(c1ccc([N+](=O)[O-])cc1)N(CCCN1CCOCC1)C3=O (centres undefined),-8.02% (inactive)
3,CCN1CCC(N(Cc2ccc(F)cc2)C(=O)Nc2cc(C)ccc2C)CC1,-6.08% (inactive)
4,Cc1ccc(Cn2c(=O)n(CCCC(=O)NCc3ccccc3Cl)c(=O)c3ccccc32)cc1,5.86% (inactive)
5,Cc1ccccc1CS(=O)(=O)CC1Nc2ccc(C(=O)NCc3ccc(Cl)cc3)cc2NC1=O (centres undefined),-8.08% (inactive)
6,COc1ccc(C(=O)C2CCCN(S(=O)(=O)c3cccc(C)c3)C2)c(C)c1 (centres undefined),2.24% (inactive)
7,COc1c(O)ccc2c1CN1CCc3cc4c(cc3C1C2)OCO4 (centres undefined),-67.5% (active)
8,O=C(CC1Oc2ccccc2NC1=O)NCc1ccc(F)cc1 (centres undefined),-2.49% (inactive)
9,COc1ccc(OC)c(S(=O)(=O)Nc2c(C)nn(C)c2C)c1,2.31% (inactive)
10,Cc1ccc(NC(=O)C(C)OC(=O)Cc2c[nH]c3ccccc23)cc1S(=O)(=O)N1CCOCC1 (centres undefined),-47.8% (active)
11,O=[N+]([O-])c1ccc2[nH]c3c(c2c1)CCCC3O (centres undefined),-30.8% (active)
12,CCn1cc(CN2CCC(C(=O)Nc3cccc(-c4cccc(Cl)c4)c3)CC2)cn1,-38.6% (active)
13,COc1ccc2c(C)cc(SCC(=O)NCC3CCCO3)nc2c1 (centres undefined),-21.4% (inactive)
14,CC(C)c1ccc(N2CCN(C(=O)c3ccccc3NC(=O)/C=C(\C(=O)O)c3ccccc3)CC2)cc1,-3.41% (inactive)
15,Cc1c(C(=O)NCC2CCCO2)sc2nc(-c3ccccc3)cn12 (centres undefined),2.03% (inactive)
16,CC(=O)c1sc(N/N=C/c2ccc(C(C)C)cc2)nc1C,-11% (inactive)
17,CC1CCN(c2ccc(S(=O)(=O)Nc3cc(C(=O)O)cc(C(=O)O)c3)cc2[N+](=O)[O-])CC1,21.6% (inactive)
18,COCCNCCOCCOc1cccc(OC)c1,12.6% (inactive)
19,O=C(/C=C/c1cccc([N+](=O)[O-])c1)NCCSCc1ccco1,-26.7% (inactive)
20,O=[N+]([O-])c1ccccc1OCCCCN1CCCCC1,-54.3% (active)
21,CCOC(=O)c1cc(-c2ccccc2)n(CCC(=O)Nc2ccccc2CC)c1C,-5.19% (inactive)
